Measured values: PubChem BioAssay AID1159580 (chemical genetic matrix, 2015)
Among all 5,500 compounds or so, about 2,000 (36%) were called active. Not shown: some 18% with an inconclusive outcome. Rule as the data show it: active = normalized growth mostly below about 0.91 (no sharp cut-off); inconclusive = no clear call, values can overlap the other calls; inactive = mostly above about 0.92. The list shows a part of the results.

Assay: chemical genetic growth profiling, strain panel (AID 1159580);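 also: tested at 20 µM; growth read once vehicle control cultures reached saturation at 30 °C; 1 = growth at the plate median or of vehicle wells; lower values mean less growth of the strain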
Conditions: S. cerevisiae deletion strains, growth OD
[1] = locus YAR019C, strain CDC15, hits give low values
[2] = locus YBL105C, strain PKC1, hits give low values
[3] = locus YBR135W, strain CKS1, hits give low values
[4] = locus YBR136W, strain MEC1, hits give low values
[5] = locus YBR160W, strain CDC28, hits give low values
[6] = locus YDL017W, strain CDC7, hits give low values
[7] = locus YDL028C, strain MPS1, hits give low values
[8] = locus YDL101C, strain DUN1, hits give low values
[9] = locus YDL108W, strain KIN28, hits give low values
[10] = locus YDL132W, strain cdc53, hits give low values
[11] = locus YDL214C, strain PRR2, hits give low values
[12] = locus YDR052C, strain DBF4, hits give low values
[13] = locus YDR054C, strain cdc34, hits give low values
[14] = locus YDR226W, strain ADK1, hits give low values
[15] = locus YDR477W, strain SNF1, hits give low values
[16] = locus YER123W, strain YCK3, hits give low values
[17] = locus YER133W, strain GLC7, hits give low values
[18] = locus YFL009W, strain cdc4, hits give low values
[19] = locus YFL029C, strain CAK1, hits give low values
[20] = locus YFR003C, strain YPI1, hits give low values
[21] = locus YFR019W, strain FAB1, hits give low values
[22] = locus YFR028C, strain CDC14, hits give low values
[23] = locus YGR040W, strain KSS1, hits give low values
[24] = locus YGR052W, strain FMP48, hits give low values
[25] = locus YGR092W, strain DBF2, hits give low values
[26] = locus YHR030C, strain SLT2, hits give low values
[27] = locus YHR079C, strain IRE1, hits give low values
[28] = locus YHR082C, strain KSP1, hits give low values
[29] = locus YHR205W, strain SCH9, hits give low values
[30] = locus YIL147C, strain SLN1, hits give low values
[31] = locus YJL095W, strain BCK1, hits give low values
[32] = locus YJL128C, strain PBS2, hits give low values
[33] = locus YJL157C, strain FAR1, hits give low values
[34] = locus YJR016C, strain ILV3, hits give low values
[35] = locus YJR066W, strain TOR1 (second series), hits give low values
[36] = locus YJR066W, strain TOR1, hits give low values
[37] = locus YKL048C, strain ELM1, hits give low values
[38] = locus YKL067W, strain YNK1, hits give low values
[39] = locus YKL101W, strain HSL1, hits give low values
[40] = locus YKL193C, strain SDS22, hits give low values
[41] = locus YKL203C, strain TOR2, hits give low values
[42] = locus YLR113W, strain HOG1, hits give low values
[43] = locus YLR133W, strain CKI1, hits give low values
[44] = locus YLR403W, strain SFP1, hits give low values
[45] = locus YML070W, strain DAK1, hits give low values
[46] = locus YMR001C, strain CDC5, hits give low values
[47] = locus YMR205C, strain PFK2 (second series), hits give low values
[48] = locus YMR277W, strain FCP1, hits give low values
[49] = locus YNL006W, strain LST8, hits give low values
[50] = locus YNL020C, strain ARK1, hits give low values
[51] = locus YNL161W, strain CBK1, hits give low values
[52] = locus YNL183C, strain NPR1, hits give low values
[53] = locus YNL207W, strain RIO2, hits give low values
[54] = locus YNL222W, strain SSU72, hits give low values
[55] = locus YNL307C, strain MCK1 (second series), hits give low values
[56] = locus YOL078W, strain AVO1, hits give low values
[57] = locus YOL136C, strain PFK27, hits give low values
[58] = locus YOR061W, strain CKA2, hits give low values
[59] = locus YOR119C, strain RIO1, hits give low values
[60] = locus YOR231W, strain MKK1, hits give low values
[61] = locus YOR329C, strain SCD5, hits give low values
[62] = locus YPL031C, strain PHO85, hits give low values
[63] = locus YPL153C, strain RAD53, hits give low values
[64] = locus YPL204W, strain HRR25, hits give low values
[65] = locus YPL209C, strain IPL1, hits give low values
[66] = locus YPL256C, strain CLN2, hits give low values
[67] = locus YPR025C, strain CCL1, hits give low values
[68] = locus YPR106W, strain ISR1, hits give low values
[69] = locus YPR111W, strain DBF20, hits give low values
[70] = strain NNK1, hits give low values
[71] = strain TSCII, hits give low values

Measured: normalized growth

OC(=Cc1nc2ccccc2nc1C=C(O)c1ccc(Cl)cc1)c1ccc(Cl)cc1
inactive: [1] 0.993 | [2] 0.974 | [3] 0.983 | [4] 0.967 | [5] 0.984 | [6] 0.98 | [7] 0.97 | [8] 0.977 | [9] 0.961 | [10] 0.995 | [11] 0.895 | [12] 0.981 | [13] 0.972 | [14] 0.969 | [15] 0.856 | [16] 0.85 | [17] 0.9 | [18] 0.976 | [19] 0.976 | [20] 0.978 | [21] 0.918 | [22] 0.987 | [23] 0.855 | [24] 0.903 | [25] 0.793 | [26] 0.874 | [27] 0.96 | [28] 0.851 | [29] 0.882 | [30] 0.958 | [31] 0.933 | [32] 0.965 | [33] 0.84 | [34] 0.977 | [35] 0.852 | [36] 0.889 | [37] 0.868 | [38] 0.871 | [39] 0.8 | [40] 1 | [41] 0.932 | [42] 0.902 | [43] 0.884 | [44] 0.904 | [45] 0.855 | [46] 0.992 | [47] 0.859 | [48] 0.977 | [49] 0.982 | [50] 0.851 | [51] 0.983 | [52] 0.921 | [53] 0.966 | [54] 0.982 | [55] 0.823 | [56] 0.982 | [57] 0.867 | [58] 0.769 | [59] 0.921 | [60] 0.936 | [61] 0.983 | [62] 0.843 | [63] 0.862 | [64] 0.89 | [65] 0.979 | [66] 0.941 | [67] 0.979 | [68] 0.962 | [69] 0.954 | [70] 0.96 | [71] 0.989

O=C(Nc1ccc(Cl)cc1)OCCSc1nc2ccccc2s1
active: [26] 0.757 | [42] 0.859
inactive: [1] 0.987 | [2] 0.973 | [3] 0.979 | [4] 0.976 | [5] 0.979 | [6] 0.983 | [7] 0.982 | [8] 0.985 | [9] 0.978 | [10] 0.979 | [11] 0.883 | [12] 0.994 | [13] 0.973 | [14] 0.987 | [15] 0.959 | [16] 0.887 | [17] 0.93 | [18] 0.981 | [19] 0.975 | [20] 0.977 | [21] 0.848 | [22] 0.975 | [23] 0.929 | [24] 0.911 | [25] 0.928 | [27] 0.902 | [28] 0.86 | [29] 0.695 | [30] 0.988 | [31] 0.845 | [32] 0.944 | [33] 0.894 | [34] 0.985 | [35] 0.811 | [36] 0.833 | [37] 1.01 | [38] 0.901 | [39] 0.952 | [40] 0.983 | [41] 0.987 | [43] 0.93 | [44] 0.899 | [45] 0.894 | [46] 0.976 | [47] 0.95 | [48] 0.979 | [49] 0.991 | [50] 0.929 | [51] 0.985 | [52] 0.846 | [53] 0.983 | [54] 0.976 | [55] 0.909 | [56] 0.977 | [57] 0.902 | [58] 0.928 | [59] 0.984 | [60] 0.931 | [61] 0.987 | [62] 0.955 | [63] 0.95 | [64] 0.922 | [65] 0.982 | [67] 0.977 | [68] 0.984 | [69] 0.972 | [70] 0.988 | [71] 0.979

O=C(/C=C/Sc1nc2ccccc2s1)c1ccc(Cl)cc1
inactive: [1] 0.977 | [2] 0.972 | [3] 0.983 | [4] 0.986 | [5] 0.983 | [6] 0.983 | [7] 0.987 | [8] 0.975 | [9] 0.985 | [10] 0.983 | [11] 0.894 | [12] 0.99 | [13] 0.969 | [14] 0.981 | [15] 0.926 | [16] 0.872 | [17] 0.911 | [18] 0.98 | [19] 0.977 | [20] 0.981 | [21] 0.932 | [22] 0.986 | [23] 0.941 | [24] 0.92 | [25] 0.925 | [27] 0.78 | [28] 0.932 | [29] 0.743 | [30] 0.99 | [31] 0.854 | [32] 0.954 | [33] 0.896 | [34] 0.985 | [35] 0.808 | [36] 0.893 | [37] 0.958 | [38] 0.909 | [39] 0.927 | [40] 0.986 | [41] 0.975 | [43] 0.905 | [44] 0.901 | [45] 0.877 | [46] 0.978 | [47] 0.936 | [48] 0.988 | [49] 0.979 | [50] 0.911 | [51] 0.962 | [52] 0.923 | [53] 0.988 | [54] 0.981 | [55] 0.92 | [56] 0.981 | [57] 0.83 | [58] 0.953 | [59] 0.996 | [60] 0.811 | [61] 0.972 | [62] 0.912 | [63] 0.942 | [64] 0.882 | [65] 0.979 | [67] 0.972 | [68] 0.985 | [69] 0.979 | [70] 0.981 | [71] 0.983
active: [26] 0.697 | [42] 0.593 | [66] 0.72
